Experimental data taken from PubChem BioAssay AID1159580 (chemical genetic matrix, 2015).
Out of some 5,500 compounds screened, about 2,000 (36%) were called active. Not shown: some 18% with an inconclusive outcome. Rule as the data show it: active = normalized growth mostly below about 0.91 (no sharp cut-off); inconclusive = no clear call, values can overlap the other calls; inactive = mostly above about 0.92. This is one part of the list.

Assay: chemical genetic growth profiling, strain panel (AID 1159580);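 also: tested at 20 µM; growth read once vehicle control cultures reached saturation at 30 °C; 1 = growth at the plate median or of vehicle wells; lower values mean less growth of the strain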
Settings: S. cerevisiae deletion strains, growth OD
[1] = locus YDL101C, strain DUN1, stronger effect = lower value
[2] = locus YHR030C, strain SLT2, stronger effect = lower value
[3] = locus YAR019C, strain CDC15, stronger effect = lower value
[4] = locus YBL105C, strain PKC1, stronger effect = lower value
[5] = locus YBR136W, strain MEC1, stronger effect = lower value
[6] = locus YBR160W, strain CDC28, stronger effect = lower value
[7] = locus YDL017W, strain CDC7, stronger effect = lower value
[8] = locus YDL028C, strain MPS1, stronger effect = lower value
[9] = locus YDL108W, strain KIN28, stronger effect = lower value
[10] = locus YDL214C, strain PRR2, stronger effect = lower value
[11] = locus YDR052C, strain DBF4, stronger effect = lower value
[12] = locus YDR054C, strain cdc34, stronger effect = lower value
[13] = locus YDR226W, strain ADK1, stronger effect = lower value
[14] = locus YER123W, strain YCK3, stronger effect = lower value
[15] = locus YFR003C, strain YPI1, stronger effect = lower value
[16] = locus YGR040W, strain KSS1, stronger effect = lower value
[17] = locus YGR052W, strain FMP48, stronger effect = lower value
[18] = locus YGR092W, strain DBF2, stronger effect = lower value
[19] = locus YIL147C, strain SLN1, stronger effect = lower value
[20] = locus YJL095W, strain BCK1, stronger effect = lower value
[21] = locus YJL128C, strain PBS2, stronger effect = lower value
[22] = locus YJR016C, strain ILV3, stronger effect = lower value
[23] = locus YJR066W, strain TOR1 (second series), stronger effect = lower value
[24] = locus YJR066W, strain TOR1, stronger effect = lower value
[25] = locus YKL048C, strain ELM1, stronger effect = lower value
[26] = locus YKL067W, strain YNK1, stronger effect = lower value
[27] = locus YKL101W, strain HSL1, stronger effect = lower value
[28] = locus YKL203C, strain TOR2, stronger effect = lower value
[29] = locus YLR113W, strain HOG1, stronger effect = lower value
[30] = locus YLR133W, strain CKI1, stronger effect = lower value
[31] = locus YLR403W, strain SFP1, stronger effect = lower value
[32] = locus YML070W, strain DAK1, stronger effect = lower value
[33] = locus YMR001C, strain CDC5, stronger effect = lower value
[34] = locus YMR205C, strain PFK2 (second series), stronger effect = lower value
[35] = locus YNL006W, strain LST8, stronger effect = lower value
[36] = locus YNL020C, strain ARK1, stronger effect = lower value
[37] = locus YNL161W, strain CBK1, stronger effect = lower value
[38] = locus YNL183C, strain NPR1, stronger effect = lower value
[39] = locus YNL207W, strain RIO2, stronger effect = lower value
[40] = locus YOR119C, strain RIO1, stronger effect = lower value
[41] = locus YOR329C, strain SCD5, stronger effect = lower value
[42] = locus YPL153C, strain RAD53, stronger effect = lower value
[43] = locus YPL209C, strain IPL1, stronger effect = lower value
[44] = locus YPL256C, strain CLN2, stronger effect = lower value
[45] = locus YPR106W, strain ISR1, stronger effect = lower value
[46] = locus YPR111W, strain DBF20, stronger effect = lower value
[47] = strain NNK1, stronger effect = lower value
[48] = locus YBR135W, strain CKS1, stronger effect = lower value
[49] = locus YDL132W, strain cdc53, stronger effect = lower value
[50] = locus YDR477W, strain SNF1, stronger effect = lower value
[51] = locus YER133W, strain GLC7, stronger effect = lower value
[52] = locus YFL009W, strain cdc4, stronger effect = lower value
[53] = locus YFL029C, strain CAK1, stronger effect = lower value
[54] = locus YFR019W, strain FAB1, stronger effect = lower value
[55] = locus YFR028C, strain CDC14, stronger effect = lower value
[56] = locus YHR079C, strain IRE1, stronger effect = lower value
[57] = locus YHR082C, strain KSP1, stronger effect = lower value
[58] = locus YHR205W, strain SCH9, stronger effect = lower value
[59] = locus YJL157C, strain FAR1, stronger effect = lower value
[60] = locus YKL193C, strain SDS22, stronger effect = lower value
[61] = locus YMR277W, strain FCP1, stronger effect = lower value
[62] = locus YNL222W, strain SSU72, stronger effect = lower value
[63] = locus YNL307C, strain MCK1 (second series), stronger effect = lower value
[64] = locus YOL078W, strain AVO1, stronger effect = lower value
[65] = locus YOL136C, strain PFK27, stronger effect = lower value
[66] = locus YOR061W, strain CKA2, stronger effect = lower value
[67] = locus YOR231W, strain MKK1, stronger effect = lower value
[68] = locus YPL031C, strain PHO85, stronger effect = lower value
[69] = locus YPL204W, strain HRR25, stronger effect = lower value
[70] = locus YPR025C, strain CCL1, stronger effect = lower value
[71] = strain TSCII, stronger effect = lower value

Measured: normalized growth

CC1CC(=O)Nc2ccccc2N1C(=O)c1ccc([N+](=O)[O-])cc1 (stereo unspecified)
inactive: locus YAL013W, strain DEP1, stronger effect = lower value 1.01 | locus YBR229C, strain ROT2, stronger effect = lower value 1.01 | locus YCL061C, strain MRC1, stronger effect = lower value 1.02 | [1] 1.05 | locus YDL134C, strain PPH21, stronger effect = lower value 1.01 | locus YDR150W, strain NUM1, stronger effect = lower value 0.937 | locus YEL061C, strain CIN8, stronger effect = lower value 0.991 | locus YGR078C, strain PAC10, stronger effect = lower value 1.03 | [2] 1.01 | locus YHR087W, strain rtc3, stronger effect = lower value 0.978 | locus YJL187C, strain SWE1, stronger effect = lower value 1.01 | locus YJR043C, strain POL32, stronger effect = lower value 1.02 | locus YJR075W, strain HOC1, stronger effect = lower value 1.01 | locus YLR039C, strain RIC1, stronger effect = lower value 1.03 | locus YLR058C, strain SHM2 (second series), stronger effect = lower value 0.998 | locus YLR085C, strain ARP6, stronger effect = lower value 1.03 | locus YLR262C, strain YPT6, stronger effect = lower value 1 | locus YML094W, strain GIM5, stronger effect = lower value 1.02 | locus YMR219W, strain ESC1, stronger effect = lower value 1.01 | locus YMR263W, strain SAP30, stronger effect = lower value 1.05 | locus YNL153C, strain GIM3, stronger effect = lower value 1.02 | locus YNL298W, strain CLA4 (second series), stronger effect = lower value 1.05 | locus YNL322C, strain KRE1, stronger effect = lower value 1 | locus YNR030W, strain Alg12, stronger effect = lower value 1.02 | locus YOL006C, strain TOP1, stronger effect = lower value 1.01 | locus YPL055C, strain LGE1, stronger effect = lower value 0.996 | locus YPL241C, strain CIN2, stronger effect = lower value 1.02 | locus YPR135W, strain CTF4, stronger effect = lower value 1.03

CC(C)/C(=N/OC(=O)c1ccc([N+](=O)[O-])cc1)c1ccccc1
inactive: [3] 0.974 | [4] 0.965 | [5] 0.967 | [6] 0.957 | [7] 0.963 | [8] 0.955 | [1] 0.952 | [9] 0.962 | [11] 0.979 | [12] 0.955 | [13] 0.949 | [14] 0.909 | [15] 0.96 | [17] 0.814 | [18] 0.843 | [19] 0.96 | [20] 0.745 | [21] 0.943 | [22] 0.957 | [24] 0.769 | [25] 0.991 | [26] 0.911 | [28] 0.802 | [32] 0.909 | [38] 0.595 | [39] 0.955 | [40] 0.814 | [42] 0.671 | [43] 0.966 | [45] 0.978 | [46] 0.972 | [47] 0.97
active: [10] 0.148 | [16] 0.231 | [2] 0.337 | [23] 0.137 | [27] 0.242 | [29] 0.604 | [30] 0.175 | [31] 0.0636 | [33] 0.384 | [34] 0.126 | [35] 0.507 | [36] 0.174 | [37] 0.378 | [41] 0.637 | [44] 0.582

N/C(=N/OC(=O)c1cnn(-c2ccc([N+](=O)[O-])cc2)c1C(F)(F)F)c1ccc(Cl)cc1
inactive: [3] 0.985 | [4] 0.972 | [48] 0.964 | [5] 0.971 | [6] 0.974 | [7] 0.984 | [8] 0.985 | [1] 0.992 | [9] 0.975 | [49] 0.974 | [10] 0.937 | [11] 0.983 | [12] 0.97 | [13] 0.982 | [50] 0.944 | [14] 0.96 | [51] 0.82 | [52] 0.982 | [53] 0.973 | [15] 0.98 | [54] 0.974 | [55] 0.979 | [16] 0.916 | [17] 1.06 | [18] 0.964 | [2] 1.01 | [56] 1.04 | [57] 1.07 | [58] 0.699 | [19] 0.979 | [20] 1.04 | [21] 0.98 | [59] 0.973 | [22] 0.976 | [23] 0.955 | [24] 1.01 | [25] 0.993 | [26] 0.972 | [27] 0.983 | [60] 0.982 | [28] 1.04 | [29] 0.98 | [30] 0.881 | [31] 0.74 | [32] 0.92 | [33] 0.981 | [34] 0.886 | [61] 0.981 | [35] 0.99 | [36] 0.989 | [37] 0.979 | [38] 1.01 | [39] 0.98 | [62] 0.969 | [63] 0.987 | [64] 0.969 | [65] 0.979 | [66] 0.912 | [40] 1.06 | [67] 0.961 | [41] 0.985 | [68] 0.974 | [42] 0.976 | [69] 1.01 | [43] 0.978 | [44] 0.961 | [70] 0.973 | [45] 0.993 | [46] 0.976 | [47] 0.995 | [71] 0.989

O=C(OCc1ccccc1Br)c1cc([N+](=O)[O-])cc([N+](=O)[O-])c1
inactive: [3] 0.973 | [4] 0.986 | [48] 0.969 | [5] 0.98 | [6] 0.988 | [7] 0.984 | [8] 0.981 | [1] 0.985 | [9] 0.969 | [49] 0.961 | [10] 0.846 | [11] 0.984 | [12] 0.965 | [13] 0.981 | [50] 0.841 | [14] 0.84 | [51] 0.888 | [52] 0.983 | [53] 0.975 | [15] 0.977 | [54] 0.905 | [55] 0.974 | [16] 0.868 | [17] 0.871 | [18] 0.757 | [2] 0.92 | [56] 0.96 | [57] 0.923 | [58] 0.83 | [19] 0.976 | [20] 0.92 | [21] 0.944 | [59] 0.825 | [22] 0.973 | [23] 0.781 | [24] 0.885 | [25] 0.922 | [26] 0.876 | [27] 0.88 | [60] 0.974 | [28] 0.939 | [29] 0.892 | [30] 0.887 | [31] 0.857 | [32] 0.825 | [33] 0.967 | [34] 0.842 | [61] 0.988 | [35] 0.974 | [36] 0.869 | [37] 0.988 | [38] 0.947 | [39] 0.966 | [62] 0.989 | [63] 0.877 | [64] 0.978 | [65] 0.867 | [66] 0.809 | [40] 0.952 | [67] 0.937 | [41] 0.973 | [68] 0.876 | [42] 0.866 | [69] 0.86 | [43] 0.984 | [70] 0.982 | [45] 0.976 | [46] 0.973 | [47] 0.977 | [71] 0.976
